Pf growth 48h = Primary qHTS for delayed death inhibitors of the malarial parasite plastid, 48 hour incubation; AID 504832, 2011; P. falciparum luciferase growth in erythrocytes, 48 h; Potency, µM (doses to about 28.7 µM), for the others: at the highest dose activity change, negative = inhibition, most hits filed as inhibitors; hit rate 5.9% among 310,000; note: % is set by controls: 0 for no effect and ±100 for the full control effect
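Read-out is firefly luciferase luminescence from an integrated reporter in P. falciparum, so falling signal marks reduced parasite growth. Infected erythrocytes were at 2% hematocrit and 0.1% parasitemia (final) in Albumax-supplemented RPMI 1640.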
AMA1-RON2 inh = qHTS for Inhibitors of AMA1-RON; Towards Development of Antimalarial Drug Lead: Primary Screen. hit rate 0.2% among 360,000. AlphaScreen AMA1-biotinylated RON2 peptide binding. Potency, µM (highest dose often 58.2 µM), for inactives: at the top dose activity change, negative = inhibition, hits mostly inhibitors. Plasmodium falciparum AMA1 (3D7) - RON2 peptide interaction;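 note: 0% = vehicle wells and -100% = peptide control; nearly all actives have a fitted effect of over 45% in size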
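AMA1 (3D7) with his tag at 25 nM final met compounds first, then biotinylated RON2 peptide at 25 nM; detection used donor plus acceptor beads, 10 µg/mL apiece, read by AlphaScreen after 30 min at room temperature.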
Pf growth 96h = Primary qHTS for delayed death inhibitors of the malarial parasite plastid, 96 hour incubation; AID 504834, 2011; hit rate 6.9% among 320,000; P. falciparum luciferase reporter growth, 96 h; Potency, µM (series often up to 28.7 µM), for the others: at the highest dose activity change, negative = inhibition, hits mostly inhibitors; note: % is set by controls: 0 for no effect and ±100 for the full control effect
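Compounds incubated with erythrocytes infected by luciferase-expressing P. falciparum (2% hematocrit, 0.05% parasitemia final) for 96 hours, 37 C in 5% CO2. Growth inhibition scored as decreased luciferase luminescence.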
SARS PLP yeast = qHTS of Yeast-based Assay for SARS-CoV PLP; AID 485353, 2010; hit rate 0.19% among 330,000; S. cerevisiae expressing SARS-CoV PLpro, growth rescue; Potency, µM (top dose mostly 32.9 µM), for inactives: at the top dose activity, positive = growth rescue, actives largely listed as activators; calls by dose curve; note: 0% is about no effect; nearly all actives have a fitted effect of over 55% in size
* hit, by the source's call; ? = inconclusive; nt = no result shown; ! = not active in a repeat; [ ] = another dose, or the depositor's remark. Most compounds without a hit are left out; they make up all but 9.4% or so of the library. Unless noted, calls come from the whole dose curve; as a rule, active = well fitted curve in the direction sought with a large enough effect; inconclusive = small, poorly fitted or top-dose-only effect, or another doubt; inactive = no such curve, though single readings can be large; an effect the other way counts as inactive or inconclusive. Potency is the fitted concentration of half-maximal effect.

SMILES	Pf growth 48h	AMA1-RON2 inh	Pf growth 96h	SARS PLP yeast
CCc1ccc(N2CC(C(=O)OCC(=O)Nc3cc(C)on3)CC2=O)cc1 (centres undefined)	2%	-10%	22%	-1%
O=C(Nc1cc(S(=O)(=O)N2CCOCC2)ccc1Oc1ccc(F)cc1)C1=COCCO1	-17%	-18%	7%	2%
Cc1ccc(C(=O)/C=C/N(C)C)o1	13%	14%	-2%	0%
O=C(CCCn1c(=S)[nH]c2ccccc2c1=O)NC1CCCC1	0%	8%	0.52µM*	-2%
CCc1nnc(NS(=O)(=O)c2ccc(NC(=S)NC(=O)/C=C/c3ccc(F)cc3)cc2)s1	-2%	40%	10µM*	2%
CCOc1ccc(-c2cnc(SCC(N)=O)nc2N)cc1	6%	2%	8%[5.75 µM]	6%
CCOC(=O)N1CCN(C(=O)c2ccc3nc(-c4ccccc4)c(-c4ccccc4)nc3c2)CC1	?	0%	2%	-5%
CCCn1cc(S(=O)(=O)c2ccccc2)c(=O)c2cc(OC)c(OC)cc21	-9%	4%	-6%	-1%
COc1ccc(NC(=S)NCCCN2CCCC2=O)c(OC)c1	16%	-26%	?	1%
COc1ccc(NC(=O)C2CCCN(S(=O)(=O)c3ccc4[nH]c(=O)ccc4c3)C2)cc1OC (centres undefined)	24%	-1%	12µM*	4%
COc1ccccc1NC(=S)NC1CCCCC1	9%	-1%	9.3µM*	23%
CCCCOC(=O)Oc1ccc2c(=O)c(Oc3cccc(C)c3)coc2c1	58%	-6%	?	-37%
Cc1ccc(NC(=O)CCn2c(=O)c3cccn3c3ccccc32)c(C)c1	?	-13%	13µM*	-2%
CSc1ccc(-c2nc(CSCC(=O)NCCCN3CCCC3=O)c(C)o2)cc1	-9%	0%	?	0%
CC1(C)CCCC(C)(C)N1CC(O)COCCOc1ccc(Br)cc1 (centres undefined)	5.9µM*	7%[2.32 µM]	?	15%
CCc1ccccc1Nc1nn2c(=O)c3ccc(C(=O)NCc4cccs4)cc3nc2s1	9.3µM*	nt	8.3µM*	1%
CCC(C)(C)n1nnnc1C(c1ccc(OC)c(OC)c1)N1CCN(c2ccc(F)cc2)CC1 (centres undefined)	13µM*	-13%	nt	-19%
CCNc1ccc(C(=O)N/N=C/c2c(C)nn(-c3ccccc3)c2N2CCCC2)cc1[N+](=O)[O-]	-9%	1%	-19%	3%
Cc1cccn2c(=O)c3cc(C#N)c(=NC(=O)c4ccncc4)n(CCCOC(C)C)c3nc12	4.1µM*	4%	6.6µM*	-2%
Nc1ccc2ccccc2c1N=Nc1ccccc1	nt	18µM*	nt	nt
COc1cc(/C=C2\CCC/C(=C\c3ccc(O)c(OC)c3)C2=O)ccc1O	9.3µM*	-8%	5.4µM*!	-11%
Cc1ccc(/C=N\NC(=O)C2CN(S(=O)(=O)c3ccccc3)CCN2S(=O)(=O)c2ccccc2)cc1 (centres undefined)	?	2%	?	16%
Cc1sc2ncnc(Sc3ccccc3C(=O)Nc3ccccc3Cl)c2c1C	12µM*	1%	?	-15%
COc1ccc(N2CCN(CC(O)COCCOc3ccc(Br)cc3)CC2)cc1 (centres undefined)	-8%	-19%	-28%	-38%
C#CCn1cc(/C=N/Nc2nc3ccccc3[nH]2)c2ccccc21	?	-29%	7%	17%
SMILES	Pf growth 48h	AMA1-RON2 inh	Pf growth 96h	SARS PLP yeast
CC1(C)CC(=O)C=C(c2ccc(COC(=O)c3ccccc3)cc2)C1=O	nt	-29%	nt	nt
COc1cccc(OC)c1C(=O)O/N=C(\N)c1ccncc1	?	0%	12µM*	4%
Cn1nc(C(F)(F)F)c(/C=N/OC(=O)c2ccccc2Cl)c1SCc1ccccc1Cl	13µM*	5%	?	0%
CCNC(=S)Nc1sc2c(c1C#N)CCC(C)C2 (centres undefined)	?	-11%	5.9µM*	0%
COc1ccc(CNc2cccc3[nH]c(C(F)(F)F)nc23)cc1OC	1.5µM*	66%	-11%	0%
c1ccc2c(c1)CC/C2=N/Nc1nc2ccccc2[nH]1	2.6µM*	8%	?	-2%

Source: PubChem BioAssay (National Center for Advancing Translational Sciences (NCATS))
